High-throughput results (PubChem BioAssay)
MBNL1 CUG block – qHTS Assay for Inhibitors of MBNL1-poly(CUG) RNA binding. Muscleblind-like protein 1 (Homo sapiens), Q9NR56. TR-FRET MBNL1-His/biotin-(CUG)12 binding, 665/545 ratio. Potency, µM (titrated, usually from 57.5 µM), for inactives: at the top dose activity change, negative = inhibition, most hits filed as inhibitors. 0.036% of 280,000 active; active means well fitted inhibition curve with a large enough effect in the signal ratio, with a control signal flat, not every such curve was filed as active; inconclusive means small, poorly fitted or top-dose-only effect, or effect the other way, or a change in a side signal; inactive means no such curve, though single readings can be large or run the other way; the % refers to the signal ratio; further: potency means the concentration at half of the fitted maximal effect; on the % scale 0 is the no-effect control and ±100 the full control effect
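TR-FRET between His-tagged MBNL1 and biotin-(CUG)12 RNA, detected with Tb anti-His antibody (0.055 ng/ul) and streptavidin-XL665 (5 nM), 60 min at room temperature. Compounds titrated 92 nM to 58 uM; 665/545 nm ratio normalized to buffer and complex controls.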
hERG WT inh – qHTS for Inhibitors of KCHN2 3.1: Wildtype qHTS | activity change, % at 1.84 µM | Voltage-gated inwardly rectifying potassium channel KCNH2 (Homo sapiens), Q12809 | 0.37% of 340,000 active | AID 720551, 2013 | U2OS, BacMam KCNH2, thallium flux FluxOr; hits give low values;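 active means maximum activity change below -70%; inconclusive means maximum activity change between -70% and -50%; inactive means maximum activity change above -50%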; further: on the % scale 0 is the no-effect control and ±100 the full control effect
Target sequence (Q12809 whole entry, looked up): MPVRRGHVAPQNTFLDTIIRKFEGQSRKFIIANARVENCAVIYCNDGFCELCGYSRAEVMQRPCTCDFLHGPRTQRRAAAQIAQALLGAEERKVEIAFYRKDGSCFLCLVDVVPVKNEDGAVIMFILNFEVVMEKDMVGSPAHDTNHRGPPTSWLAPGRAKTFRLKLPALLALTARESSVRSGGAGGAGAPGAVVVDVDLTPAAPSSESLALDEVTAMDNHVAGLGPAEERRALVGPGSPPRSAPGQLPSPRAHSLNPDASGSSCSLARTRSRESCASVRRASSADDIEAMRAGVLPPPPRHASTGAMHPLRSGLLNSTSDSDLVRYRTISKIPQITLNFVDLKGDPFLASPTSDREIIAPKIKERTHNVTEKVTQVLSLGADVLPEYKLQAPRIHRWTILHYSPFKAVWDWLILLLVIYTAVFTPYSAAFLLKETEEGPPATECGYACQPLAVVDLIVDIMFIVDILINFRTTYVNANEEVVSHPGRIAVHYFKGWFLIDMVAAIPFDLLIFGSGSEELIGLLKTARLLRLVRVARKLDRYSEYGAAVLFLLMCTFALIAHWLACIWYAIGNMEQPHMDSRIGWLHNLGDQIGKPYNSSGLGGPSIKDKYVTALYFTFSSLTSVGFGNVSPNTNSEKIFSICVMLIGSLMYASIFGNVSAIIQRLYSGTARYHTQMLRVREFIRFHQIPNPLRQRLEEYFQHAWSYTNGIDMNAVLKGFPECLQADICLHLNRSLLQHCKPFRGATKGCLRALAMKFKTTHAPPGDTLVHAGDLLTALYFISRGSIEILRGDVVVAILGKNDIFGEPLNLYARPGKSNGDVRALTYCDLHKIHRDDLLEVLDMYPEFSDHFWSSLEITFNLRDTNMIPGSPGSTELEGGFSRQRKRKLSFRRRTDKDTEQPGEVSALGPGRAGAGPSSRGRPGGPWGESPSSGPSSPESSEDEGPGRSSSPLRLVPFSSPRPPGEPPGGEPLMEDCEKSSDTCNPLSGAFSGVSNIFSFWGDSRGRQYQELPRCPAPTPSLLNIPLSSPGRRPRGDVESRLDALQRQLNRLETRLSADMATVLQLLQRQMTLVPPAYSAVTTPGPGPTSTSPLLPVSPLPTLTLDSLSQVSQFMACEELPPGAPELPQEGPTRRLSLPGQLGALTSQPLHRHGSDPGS
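U2OS cells were transduced with wild-type KCNH2 virus (2.03 x 10^8 / mL) for 4 h at room temperature, then cultured overnight at 37 C. Thallium flux was read with FluxOr dye. Rate constants were normalized to DMSO controls.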
VDR inh – Inhibitors of the vitamin D receptor (VDR): qHTS; AID 504847, 2011; 0.93% of 400,000 active; Potency, µM, without a hit: max response, negative = inhibition, usual class: inhibitors; VDR-SRC2-3 peptide fluorescence polarization, 2 h; further: potency means the concentration at half of the fitted maximal effect; on the % scale 0 is the no-effect control and ±100 the full control effect
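Measured by FP: displacement of SRC2-3 coactivator peptide from VDR by library compounds, following a two-hour ambient incubation.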
CBFb RUNX1 block – qHTS Assay for Compounds Blocking the Interaction Between CBF-beta and RUNX1 for the Treatment of Acute Myeloid Leukemia. 230,000 tested, under 10 active. Runt-related transcription factor 1 (Homo sapiens) + Core-binding factor subunit beta …. Potency, µM (series often up to 59.8 µM), for the others: at the highest dose activity, negative = inhibition, actives largely listed as inhibitors. AID 1477, 2009. AlphaScreen CBFb-His/RUNX1-biotin binding, biochemical; further: % of control where 0% means no effect
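Proteins preincubated together for 20 min at RT before compound addition; 15 min later, nickel and streptavidin beads were added and left 90 min prior to AlphaScreen measurement.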
KCNH2 3.1 block – qHTS for Inhibitors of KCHN2 3.1: Mutant qHTS; 0.95% of 340,000 active; activity change, % (tested at about 1.8 µM); U2OS KCNH2 3.1, thallium flux FluxOr; hits give low values; Potassium voltage-gated channel subfamily H member 2, brain isoform KCNH2 3.1 (human);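 active means maximum activity change below -70%; inconclusive means maximum activity change from -70% to -50%; inactive means maximum activity change above -50%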;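 further: thallium influx rate constant from kinetic fluorescence after stimulation buffer; on the % scale 0 is the no-effect control and ±100 the full control effect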
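Virally transduced U2OS (3.1 isoform, 4 h infection in dark at RT) → overnight 37 C → FluxOr + Red40 in HBSS/HEPES, 45 min → stimulation buffer, 2 min kinetic read → rate constant vs DMSO controls.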
PLK1 PBD block – qHTS for Inhibitors of PLK1-PDB (polo-like kinase 1 - polo-box domain): Primary Screen. AID 720504, 2013. 2.8% of 360,000 active. Potency, µM, for inactives: max response, negative = inhibition, actives largely listed as inhibitors. Plk1 PBD binding of FITC phosphopeptide, fluorescence polarization. Serine/threonine-protein kinase PLK1 (Homo sapiens), P53350; further: potency means the concentration at half of the fitted maximal effect; series mostly up to about 57 µM; on the % scale 0 is the no-effect control and ±100 the full control effect; nearly all actives have a fitted effect of over 65% in size
An asterisk follows results filed as active; [ ] = remark or other dose. The list is not random: actives were taken first. Their share in the collection is about 3.8%. Unless noted, the call rests on the fitted dose curve; in most records, active means well fitted curve in the direction sought with a large enough effect; inconclusive means small, poorly fitted or top-dose-only effect, or another doubt; inactive means no such curve, though single readings can be large; an effect the other way counts as inactive or inconclusive.

Results for CCOC(=O)c1ccc(NC(=O)CCc2c(C)nc3c(c(C)nn3-c3ccccc3)c2C)cc1 ?
VDR inh: 10.6%

Results for CCCN1C(=S)SC(C)(C)C1/[N+]([O-])=C/c1cccnc1 (stereo unspecified) ?
MBNL1 CUG block: inconclusive; hERG WT inh: -1.8; VDR inh: -3.7%; CBFb RUNX1 block: -0.6%; KCNH2 3.1 block: 11.8; PLK1 PBD block: 23.8µM*

How did COc1ccc(/C=C(\NC(=O)c2ccc(C)cc2)C(=O)NCCCn2ccnc2)cc1 do in these assays?
MBNL1 CUG block: 0.0%; hERG WT inh: inconclusive; VDR inh: -1.0%; KCNH2 3.1 block: -91.9*; PLK1 PBD block: -3.7%

How did COc1ccc(Cl)cc1NC(=O)CN1C(=O)CSc2ccc(S(=O)(=O)N3CCCC3)cc21 do in these assays?
VDR inh: -3.8%

What do the screens show for `CCOC(=O)CNC(=O)CSc1nc(-c2ccccc2)ns1`?
MBNL1 CUG block: 4.9%; hERG WT inh: 18.4; VDR inh: inconclusive; CBFb RUNX1 block: 0.9%; KCNH2 3.1 block: -15.4; PLK1 PBD block: 13.4µM*

What do the screens show for `CCOC(=O)c1ccc(NC(=S)N(CCCN2CCCC2)Cc2cccs2)cc1`?
MBNL1 CUG block: -3.5%; hERG WT inh: inconclusive; VDR inh: -3.0%; CBFb RUNX1 block: 2.4%; KCNH2 3.1 block: inconclusive; PLK1 PBD block: -10.4%

How did NS(=O)(=O)c1ccc(NC(=S)NC2CCCCCC2)cc1 do in these assays?
MBNL1 CUG block: -1.9%; hERG WT inh: -6.7; VDR inh: -12.0%; CBFb RUNX1 block: -0.3%; KCNH2 3.1 block: 7.8; PLK1 PBD block: 18.9µM*

What do the screens show for `Nc1nc(=S)c2n[nH]nc2[nH]1`?
VDR inh: -10.7%

How did CC(=O)c1ccc(NC(=O)CSc2ccc3nnc(CCNS(=O)(=O)c4ccc(C)cc4)n3n2)cc1 do in these assays?
VDR inh: 8.4%

What do the screens show for `COc1ccc(OCCC(=O)OCC(=O)NCc2ccco2)cc1`?
MBNL1 CUG block: -2.6%; hERG WT inh: 12.9; VDR inh: -27.9%; CBFb RUNX1 block: inconclusive; KCNH2 3.1 block: 5.5; PLK1 PBD block: 23.8µM*

What do the screens show for `O=C(Nc1cc(Cl)cc(Cl)c1)c1cc(S(=O)(=O)NC2CCCC2)ccc1F`?
VDR inh: 8.8%

Results for CCOc1ccc(C(=O)NC(=S)Nc2ccc(N3CCCCC3)cc2)cc1[N+](=O)[O-] ?
hERG WT inh: 2.1; VDR inh: inconclusive; CBFb RUNX1 block: inconclusive; KCNH2 3.1 block: -36.6; PLK1 PBD block: 5.97µM*

Results for Cc1ccc(C)c(S(=O)(=O)c2nnn3c2nc(N2CCCC2)c2sccc23)c1 ?
VDR inh: -6.5%

What do the screens show for `CCCc1cc2c(c(=O)o1)C(O)C1OC1C2=O` (stereo unspecified)?
CBFb RUNX1 block: 3.3%[13.1 µM]

What do the screens show for `CCOC(=O)CCCCC(=O)c1[nH]c(=O)[nH]c1CSc1nc2ccccc2[nH]1`?
MBNL1 CUG block: inconclusive; hERG WT inh: -6.2; VDR inh: 1.1%; CBFb RUNX1 block: -22.4%; KCNH2 3.1 block: -7.5; PLK1 PBD block: inconclusive

Results for CCNc1cc2c(cc1O)CCC1C2CCC2(C)C(O)CCC12 (stereo unspecified) ?
hERG WT inh: 6.7; VDR inh: 79.4µM*; PLK1 PBD block: inconclusive

What do the screens show for `CSc1ccc(-c2sc(Nc3cccc4ccccc34)n[n+]2-c2ccccc2)cc1`?
MBNL1 CUG block: 32.0%; hERG WT inh: 1.9; VDR inh: 79.4µM*; KCNH2 3.1 block: 6.8; PLK1 PBD block: inconclusive

How did COc1ccc(-n2cc(-c3ccc(OC)c(OC)c3)[nH]c2=S)cc1 do in these assays?
MBNL1 CUG block: 83.4%; hERG WT inh: -10.0; VDR inh: -14.8%; CBFb RUNX1 block: -3.2%; KCNH2 3.1 block: 1.0; PLK1 PBD block: 23.8µM*

How did CCN(CC)c1ccc(NC(=O)CN2CCN(CC(=O)Nc3ccc(OC)cc3)CC2)cc1 do in these assays?
MBNL1 CUG block: -0.9%; hERG WT inh: 5.5; VDR inh: -1.0%; KCNH2 3.1 block: -85.7*; PLK1 PBD block: -0.8%

How did O=C(O)CN1C(=O)/C(=C\c2cc(Br)ccc2OCc2ccc([N+](=O)[O-])cc2)SC1=S do in these assays?
MBNL1 CUG block: 23.5%; hERG WT inh: -8.4; VDR inh: 35.5µM*; KCNH2 3.1 block: -6.5; PLK1 PBD block: 21.2µM*

Results for O=C(NCCCN1CCOCC1)c1onc(CSc2ccccc2)c1C(=O)NCCCN1CCOCC1 ?
hERG WT inh: 9.8; VDR inh: -12.1%; KCNH2 3.1 block: 10.3; PLK1 PBD block: -10.8%

Results for COc1ccc(Nc2nc(-c3sc(N)nc3C)cs2)cc1 ?
MBNL1 CUG block: inconclusive; hERG WT inh: 0.9; VDR inh: -23.2%; CBFb RUNX1 block: inconclusive; KCNH2 3.1 block: -8.0; PLK1 PBD block: inconclusive

What do the screens show for `C=C1CCN(C(CC(C)C)C(=O)NCCCc2ccccc2)S(=O)(=O)c2ccccc21` (stereo unspecified)?
VDR inh: -7.2%; CBFb RUNX1 block: inconclusive

Results for N[C@H](C(=O)O)[C@H](OCc1ccccc1)C(=O)O ?
VDR inh: 2.6%; CBFb RUNX1 block: 1.5%[21.7 µM]

How did O=C(c1ccccc1)N1N=C(c2ccco2)CC1c1cccs1 (stereo unspecified) do in these assays?
MBNL1 CUG block: 9.9%; hERG WT inh: -4.4; VDR inh: 8.7%; CBFb RUNX1 block: -0.8%; KCNH2 3.1 block: -7.4; PLK1 PBD block: 21.2µM*

Results for c1ccc(Cn2cnc3ccccc32)cc1 ?
MBNL1 CUG block: -0.8%; hERG WT inh: -6.6; VDR inh: -16.6%; CBFb RUNX1 block: 3.9%; KCNH2 3.1 block: -1.2; PLK1 PBD block: -5.4%

What do the screens show for `Cc1cc(/C=C(\C#N)C(=O)O)c(C)n1CC1CCCO1` (stereo unspecified)?
MBNL1 CUG block: 14.0%; VDR inh: inconclusive; CBFb RUNX1 block: 0.5%; KCNH2 3.1 block: 11.7; PLK1 PBD block: 2.99µM*

What do the screens show for `CSCCC(NC(=O)C1CCCCC1)C(=O)Nc1ccc(F)c(Cl)c1` (stereo unspecified)?
VDR inh: -8.7%
